Data: PubChem BioAssay (NCI)
The panel holds about 79,000 compounds, 15% with a hit somewhere; the sample as a whole holds those more often. The source made the active and inactive calls. Cut-off read from the data, not from the text of the source: active = growth inhibition above about 70%; inactive = the rest.

What was measured:
[1] = NCI Yeast Anticancer Drug Screen. Data for the rad52 strain (AID 147);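 note: 0% = growth of vehicle-treated control cultures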; details: S. cerevisiae rad52 mutant growth inhibition, active compounds read high
Summary of the method: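 Compounds are applied to a genetically defined yeast strain lacking normal DNA damage repair, and inhibition of growth is expressed relative to cultures given vehicle only.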

[2] = NCI Yeast Anticancer Drug Screen. Data for the wt1 strain (AID 149);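 note: 0% = growth of vehicle-treated wt1 cultures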; details: S. cerevisiae wt1 strain (SPY 50644) growth inhibition, active compounds read high
Summary of the method: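 Vehicle-normalised growth inhibition; strain wt1; compound exposure.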

[3] = NCI Yeast Anticancer Drug Screen. Data for the rad50EPP+ strain (AID 151);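 note: 0% = growth of vehicle-treated control cultures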; details: S. cerevisiae rad50 mutant strain, active compounds read high
Summary of the method: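 Compounds were applied to the rad50EPP+ yeast strain, which bears a defined DNA repair alteration, and growth inhibition was determined relative to vehicle-treated cultures.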

[4] = NCI Yeast Anticancer Drug Screen. Data for the mgt1 strain (AID 153); details: S. cerevisiae mgt1 mutant growth inhibition, active compounds read high
Summary of the method: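 Strain: mgt1 yeast, one of a set carrying defined DNA damage repair or cell cycle control alterations. Compound-treated growth compared with vehicle.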

[5] = NCI Yeast Anticancer Drug Screen. Data for the rad50 strain (AID 155);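 note: 0% = growth of vehicle-only cultures of the same strain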; details: S. cerevisiae rad50 strain growth inhibition, active compounds read high
Summary of the method: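 A DNA repair-deficient yeast mutant serves as the test organism; compound-induced growth inhibition is calculated against vehicle-treated cells.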

[6] = NCI Yeast Anticancer Drug Screen. Data for the mec2-1 strain (AID 157); details: S. cerevisiae mec2-1 strain, active compounds read high
Summary of the method: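 Strain: mec2-1 (DNA repair/cell cycle alteration). Compound exposure, then growth measured; inhibition expressed relative to vehicle.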

[7] = NCI Yeast Anticancer Drug Screen. Data for the rad14 strain (AID 159);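 note: 0% = growth of vehicle-treated control cultures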; details: S. cerevisiae rad14 strain growth inhibition, active compounds read high
Summary of the method: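 Vehicle-treated cultures served as the baseline for growth inhibition of a DNA repair-mutant yeast strain exposed to each compound.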

[8] = NCI Yeast Anticancer Drug Screen. Data for the sgs1 mgt1 strain (AID 161);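 note: 0% = growth of cultures given vehicle only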; details: S. cerevisiae sgs1 mgt1 strain, active compounds read high
Summary of the method: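 Test agents were incubated with a DNA-repair-mutant yeast strain. Growth was then read and compared against vehicle-treated controls.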

[9] = NCI Yeast Anticancer Drug Screen. Data for the CLN2oe strain (AID 163);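 note: 0% = growth of vehicle-only control cultures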; details: S. cerevisiae CLN2oe strain, active compounds read high
Summary of the method: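 Growth of a genetically modified yeast strain is measured after compound exposure and compared with cultures given vehicle alone.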

[10] = NCI Yeast Anticancer Drug Screen. Data for the cln2 rad14 strain (AID 165);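 note: 0% = growth equal to vehicle treated cultures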; details: S. cerevisiae cln2 rad14 strain, active compounds read high
Summary of the method: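 Compounds are applied to the cln2 rad14 yeast strain, and growth is then compared with that of vehicle-treated cultures to give inhibition.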

[11] = NCI Yeast Anticancer Drug Screen. Data for the bub3 strain (AID 167); details: S. cerevisiae bub3 mutant strain, active compounds read high
Summary of the method: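 Inhibition values come from growth of compound-treated mutant yeast normalised to vehicle-treated controls.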

[12] = NCI Yeast Anticancer Drug Screen. Data for the wt2 strain (AID 169);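 note: 0% = growth of vehicle-treated yeast cultures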; details: S. cerevisiae wt2 strain growth inhibition, active compounds read high
Summary of the method: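 This strain belongs to a panel of yeast strains with defined genetic alterations in DNA damage repair or cell cycle control. Compounds are applied, and growth inhibition is measured against vehicle-treated cultures.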

[13] = NCI Yeast Anticancer Drug Screen. Data for the mlh1 strain (AID 171);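 note: 0% = growth of vehicle-treated control cultures of the same strain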; details: S. cerevisiae mlh1 strain growth inhibition, active compounds read high
Summary of the method: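 Growth of the mutant yeast strain after compound exposure, expressed as inhibition relative to vehicle-only controls.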

[14] = NCI Yeast Anticancer Drug Screen. Data for the sgs1 strain (AID 173);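 note: 0% = growth of vehicle-only control cultures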; details: S. cerevisiae sgs1 mutant, active compounds read high
Summary of the method: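 Growth of a yeast strain bearing a defined genetic alteration is measured after compound treatment. Inhibition is expressed relative to vehicle-only controls.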

[15] = NCI Yeast Anticancer Drug Screen. Data for the mlh1 rad18 strain (AID 175); details: S. cerevisiae mlh1 rad18 strain growth inhibition, active compounds read high
Summary of the method: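 Read-out is yeast growth inhibition, calculated against vehicle-only controls. The compound was applied to a strain engineered with DNA damage repair alterations.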

[16] = NCI Yeast Anticancer Drug Screen. Data for the rad18 strain (AID 177); details: S. cerevisiae rad18 mutant growth inhibition, active compounds read high
Summary of the method: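 Growth of the mutant yeast strain after compound exposure, normalised to vehicle-only cultures.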

[17] = at 5.0 µM (retest, dose inferred, filed as 0.5)
[18] = at 50.0 µM (retest, dose inferred, filed as 5.0)

Measured: growth inhibition

Cc1ccc(Nc2n[nH]c(=S)s2)c(C)c1
active: [1]; at 100.0 µM 89% | [2]; at 100.0 µM 90% | [4]; at 100.0 µM 85% | [5]; at 100.0 µM 90% | [6]; at 100.0 µM 83% | [7]; at 100.0 µM 91% | [8]; at 50.0 µM 70.5% | [9]; at 100.0 µM 76% | [11]; [18] 71% | [11]; at 100.0 µM 84% | [12]; at 100.0 µM 91% | [13]; at 100.0 µM 89% | [14]; at 100.0 µM 93% | [16]; at 100.0 µM 93%
inactive: [1]; at 1.2 µM -42% | [1]; at 3.7 µM -28% | [1]; at 11.0 µM -33% | [1]; at 33.0 µM 2% | [2]; at 1.2 µM -16% | [2]; at 3.7 µM -3% | [2]; at 11.0 µM -10% | [2]; at 33.0 µM 18% | [3]; at 1.2 µM -45% | [3]; at 3.7 µM -33% | [3]; at 11.0 µM 23% | [3]; at 33.0 µM 56% | [3]; at 100.0 µM 51% | [4]; at 1.2 µM -52% | [4]; at 3.7 µM -56% | [4]; at 11.0 µM -21% | [4]; at 33.0 µM 58% | [5]; at 1.2 µM -11% | [5]; at 3.7 µM -15% | [5]; [17] 21% | [5]; at 11.0 µM 0% | [5]; at 33.0 µM 15% | [5]; [18] 18% | [5]; at 50.0 µM 56.3% | [6]; at 1.2 µM -44% | [6]; at 3.7 µM -45% | [6]; [17] -11% | [6]; at 11.0 µM -18% | [6]; at 33.0 µM -3% | [6]; [18] 8% | [6]; at 50.0 µM 14.8% | [7]; at 1.2 µM -45% | [7]; at 3.7 µM -33% | [7]; at 11.0 µM -41% | [7]; at 33.0 µM 37% | [8]; [17] -6% | [8]; [18] 44% | [9]; at 1.2 µM 4% | [9]; at 3.7 µM 0% | [9]; at 11.0 µM -10% | [9]; at 33.0 µM 13% | [10]; [17] 24% | [10]; [18] 49% | [10]; at 50.0 µM 48.1% | [11]; at 1.2 µM 3% | [11]; at 3.7 µM 10% | [11]; [17] 3% | [11]; at 11.0 µM 30% | [11]; at 33.0 µM 17% | [11]; at 50.0 µM 52.5% | [12]; at 1.2 µM -38% | [12]; at 3.7 µM -34% | [12]; at 11.0 µM -10% | [12]; at 33.0 µM 62% | [13]; at 1.2 µM -9% | [13]; at 3.7 µM 6% | [13]; at 11.0 µM 19% | [13]; at 33.0 µM 64% | [14]; at 1.2 µM -29% | [14]; at 3.7 µM -28% | [14]; at 11.0 µM 9% | [14]; at 33.0 µM 51% | [15]; [17] 1% | [15]; [18] 19% | [15]; at 50.0 µM 24.4% | [16]; at 1.2 µM -27% | [16]; at 3.7 µM -25% | [16]; at 11.0 µM -13% | [16]; at 33.0 µM 39%
